Source: PubChem BioAssay (Bradner/Qi Labs at DFCI)
CBX7 AlphaScr: CBX7 chromodomain binding inhibitors, primary screen, biochemical, AlphaScreen; actives 1.1% (n = 66,000); normalised signal (fraction of DMSO) (no concentration beside the values); Chromobox protein homolog 7 (Homo sapiens), O95931; AlphaScreen His6-CBX7 / biotin-H3K27me3 peptide binding; stronger effect = lower value; in the data active = normalised signal below about 0.5
Target sequence (O95931 whole entry, looked up): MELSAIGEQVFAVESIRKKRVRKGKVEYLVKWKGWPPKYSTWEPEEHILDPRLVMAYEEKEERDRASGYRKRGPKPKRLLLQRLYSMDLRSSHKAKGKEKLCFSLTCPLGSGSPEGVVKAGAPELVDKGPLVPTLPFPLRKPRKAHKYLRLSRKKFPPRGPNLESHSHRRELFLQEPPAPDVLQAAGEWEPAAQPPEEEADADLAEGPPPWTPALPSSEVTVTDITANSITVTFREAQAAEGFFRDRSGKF
Active calls of the source: *. The sample as a whole holds a higher share of hits than the screen did.

What do the screens show for `Cc1ccc(NC(=O)CCc2c(C)nc3ncnn3c2C)c(Cl)c1`?
CBX7 AlphaScr: 1.1

How did CN(Cc1ccccc1)S(=O)(=O)c1ccc(C(=O)Nc2ccc(-c3nc4ccccc4[nH]3)cc2)cc1 do in these assays?
CBX7 AlphaScr: 1

How did CC1CCCN(S(=O)(=O)c2ccc(C(=O)Nc3nnc(-c4ccccc4Cl)o3)cc2)C1 (stereo not drawn) do in these assays?
CBX7 AlphaScr: 0.01*

What do the screens show for `CC1CCCCN1C(=O)c1cc2n(n1)C(C(F)(F)F)CC(c1ccc(Cl)c(Cl)c1)N2` (stereo not drawn)?
CBX7 AlphaScr: 1.1

Results for CCC(Cc1ccccc1)NC(=O)CN1C(=O)CC(C)(C)Sc2ccccc21 (stereo not drawn) ?
CBX7 AlphaScr: 0.95

What do the screens show for `COc1ccc2c(c1)CCc1c(C(=O)Nc3cccc(Cl)c3)noc1-2`?
CBX7 AlphaScr: 1.3

Results for COc1cccc(CNc2ccc3c(c2)nc(C)n3C)c1 ?
CBX7 AlphaScr: 1

Results for Cc1nc(C)c(-c2csc(Nc3cccc(O)c3)n2)s1 ?
CBX7 AlphaScr: 0.54

How did CCc1ccc(-c2nc(SCC(=O)NCCCOC)c(-c3ccccc3)[nH]2)cc1 do in these assays?
CBX7 AlphaScr: 0.89

What do the screens show for `CC(C)n1cnc2cc(NCc3ccncc3)ccc21`?
CBX7 AlphaScr: 0.93

Results for Cc1ccccc1CN1C(=O)C(O)(CC(=O)c2ccc(Cl)cc2)c2ccccc21 (stereo not drawn) ?
CBX7 AlphaScr: 0.87

How did Cc1cc(N2CCC(C)CC2)nc2cc(O)ccc12 do in these assays?
CBX7 AlphaScr: 0.85

Results for CCOC(=O)c1cnc2c(C)cc(C)cc2c1Nc1ccc(Cl)cc1 ?
CBX7 AlphaScr: 1.2

What do the screens show for `Cc1cccc(N2CCN(CCNC(=O)CN3C(=O)CCSc4ccccc43)CC2)c1C`?
CBX7 AlphaScr: 0.96

What do the screens show for `CC1CCN(S(=O)(=O)c2ccc(C(=O)Nc3nc(-c4ccncc4)cs3)cc2)CC1`?
CBX7 AlphaScr: 1

Results for Cc1cc(C)c(NC2c3ccccc3C(=O)N2c2cccnc2)c(C)c1 (stereo not drawn) ?
CBX7 AlphaScr: 0.97

How did COc1ccc(Nc2oc(COc3ccccc3F)nc2C#N)cc1 do in these assays?
CBX7 AlphaScr: 1.1

How did COc1ccc(CN2CC(C(=O)NCc3ccccn3)CC2=O)cc1 (stereo not drawn) do in these assays?
CBX7 AlphaScr: 0.37*

Results for Brc1cccc(-c2nc(-c3ccccc3)c(-c3ccc(Oc4ccccc4)cc3)[nH]2)c1 ?
CBX7 AlphaScr: 0.79

What do the screens show for `CCOc1ccc(CNc2ccc3c(c2)ncn3-c2ccc(OC)cc2)cc1`?
CBX7 AlphaScr: 0.75

How did COC(=O)c1c[nH]n2c(NC3CCCCC3)c(-c3cccc(OC)c3)nc12 do in these assays?
CBX7 AlphaScr: 0.55

Results for O=C(CSc1nnnn1-c1ccc(F)cc1F)N1CCOCC1 ?
CBX7 AlphaScr: 1.1

What do the screens show for `COc1ccc(OC)c(C2=NOC(C(=O)NCC(C)C)C2)c1` (stereo not drawn)?
CBX7 AlphaScr: 1.1

How did Cc1ccccc1OCc1nc(C#N)c(N2CCOCC2)o1 do in these assays?
CBX7 AlphaScr: 0.86

How did CCCN(CCC)S(=O)(=O)c1ccc(C(=O)Nc2nnc(-c3ccc(Cl)s3)o2)cc1 do in these assays?
CBX7 AlphaScr: 1

How did Cc1ccccc1Nc1c(-c2cccnc2)nc2cccc(C)n12 do in these assays?
CBX7 AlphaScr: 0.92

How did COc1ccc(C(=O)Nc2nc(N3C(=O)c4ccccc4C3=O)n(-c3ccccc3)n2)cc1 do in these assays?
CBX7 AlphaScr: 0.2*

How did Cc1nc(C)c(-c2csc(Nc3cccc(C(=O)O)c3)n2)s1 do in these assays?
CBX7 AlphaScr: 1.1

What do the screens show for `O=C(c1ccc2c(c1)N(Cc1ccccc1)CCS2)N1CCN(c2ccc(Cl)cc2)CC1`?
CBX7 AlphaScr: 0.62

How did Cc1ccc(-c2cc3c(n2-c2ccccc2)CC(C)(C)CC3=O)cc1 do in these assays?
CBX7 AlphaScr: 0.95

What do the screens show for `CC(C)c1ccc(CNc2ccc3c(c2)ncn3C)cc1`?
CBX7 AlphaScr: 0.83

What do the screens show for `COc1ccc(-n2nc(C(=O)NCC(=O)Nc3nc4ccccc4s3)c3ccccc3c2=O)cc1`?
CBX7 AlphaScr: 0.95

What do the screens show for `COc1ccc(Cl)cc1NC1c2ccccc2C(=O)N1Cc1ccccc1` (stereo not drawn)?
CBX7 AlphaScr: 0.53

Results for CCOc1ccc(CNc2ccc3c(c2)ncn3CC)cc1 ?
CBX7 AlphaScr: 0.86

What do the screens show for `CCOc1ccc(Nc2nc(-c3ccccn3)cs2)cc1`?
CBX7 AlphaScr: 0.018*

How did Cc1cc2ncn(-c3ncnc4scc(-c5ccc(Cl)cc5)c34)c2cc1C do in these assays?
CBX7 AlphaScr: 0.78

What do the screens show for `Cc1ccc(C(C(=O)NC2CCCC2)N2CCOCC2)cc1` (stereo not drawn)?
CBX7 AlphaScr: 1.1

Results for CCCN1CCCc2cc(CN(CCCOC)C(=O)Nc3ccc(OCC)cc3)ccc21 ?
CBX7 AlphaScr: 0.23*

Results for Clc1ccc(-c2csc(Nc3ccc(Oc4ccccc4)cc3)n2)cc1 ?
CBX7 AlphaScr: 0.54

What do the screens show for `O=C(CN1C(=O)COc2ccc(S(=O)(=O)N3CCCCCC3)cc21)N1CCC2(CC1)OCCO2`?
CBX7 AlphaScr: 1.1

How did COC(=O)c1c[nH]n2c(NC3CCCC3)c(-c3cccc(C)c3)nc12 do in these assays?
CBX7 AlphaScr: 0.67

Results for CCOC(=O)c1ccc(NC(=O)Cn2ncc3c2-c2ccccc2OC3)cc1 ?
CBX7 AlphaScr: 0.94

What do the screens show for `COc1cc(C)c(S(=O)(=O)NCCc2c(C)[nH]c3ccc(C)cc23)cc1C`?
CBX7 AlphaScr: 0.38*

Results for Cc1ccc(CNC(=O)CCc2cn(Cc3ccccc3)c3ccccc23)cc1 ?
CBX7 AlphaScr: 1

What do the screens show for `Cc1cccc(N2C(=O)c3ccc(C(=O)Nc4nccs4)cc3C2=O)c1`?
CBX7 AlphaScr: 0.89

What do the screens show for `Clc1ccc(-c2csc(Nc3ccc4c(c3)OCO4)n2)cc1`?
CBX7 AlphaScr: 0.64

How did O=C(NCc1cccc(Cl)c1)Nc1ccc2snnc2c1 do in these assays?
CBX7 AlphaScr: 1

How did CN1CCN(CCCNC(=O)CC(C(=O)N2CCc3ccccc32)n2ccnc2)CC1 (stereo not drawn) do in these assays?
CBX7 AlphaScr: 0.98

How did CCOC(=O)c1cnc2c(C(F)(F)F)cccc2c1Nc1ccc(N(C)C)cc1 do in these assays?
CBX7 AlphaScr: 0.16*

How did CCN(C(=O)c1ccc2c(=O)n3c(nc2c1)CCCCC3)c1ccc(OC)cc1 do in these assays?
CBX7 AlphaScr: 0.86

What do the screens show for `CCOC(=O)CNc1c(NCCc2ccc(Cl)cc2)c(=O)c1=O`?
CBX7 AlphaScr: 1

What do the screens show for `O=C(O)C1CCN(C2CC(=O)N(c3cccc4ccccc34)C2=O)CC1` (stereo not drawn)?
CBX7 AlphaScr: 1

What do the screens show for `CCCCn1cnc2cc(NCc3ccccc3Cl)ccc21`?
CBX7 AlphaScr: 0.22*

How did CCOC(=O)c1[nH]c2c(c1Cc1ccccc1)C(=O)CC(c1cc(OC)ccc1OC)C2 (stereo not drawn) do in these assays?
CBX7 AlphaScr: 1.1

How did COCCNC(=O)CN1CCN(Cc2ccccc2C)C1=O do in these assays?
CBX7 AlphaScr: 1.1

How did Cc1cccc2nc(-c3ccccn3)c(Nc3ccc(C(C)C)cc3)n12 do in these assays?
CBX7 AlphaScr: 0.11*

How did Cc1ccn2c(NC(=O)c3ccc(F)cc3)c(-c3ccccc3)nc2c1 do in these assays?
CBX7 AlphaScr: 1.2

How did Cc1ccc(S(=O)(=O)Nc2ccccc2CNc2ccccn2)cc1 do in these assays?
CBX7 AlphaScr: 0.9
